Wnt act = activates Wnt/beta-catenin signaling in a reporter cell assay. activator, plate reader. activation, % at 9.35 µM. 300,000 tested, 1.2% active; in the data active means activation above about 30%, passing the limit was not always enough; inconclusive means no clear call, values can overlap the other calls;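 further: 0% = neutral control wells and 100% = positive control wells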
esBAF inh = inhibitors of esBAF chromatin remodeling in mouse ES cells | reporter increase, % at 12.5 µM | 350,000 tested, 2% active | Bmi1-luciferase knock-in reporter, 24 h; 100% = twice the neutral-well signal; in the data active means activation above about 40%; inconclusive means no clear call, values can overlap the other calls;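 further: 0% = median of the plate's neutral control wells and 100% = double that signal; a rise in the Bmi1 reporter signal indicates esBAF inhibition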
MITF TRPM1 HTS = increases MITF-driven TRPM1 promoter luciferase signal; SK-MEL-5 TRPM1-promoter luciferase, 24 h; % of positive control, neutral wells = 0; activation, % at 12.5 µM; 300,000 tested, 0.75% active; AID 588334;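 active means mean activation of at least 80% with every replicate also reaching 80%; inconclusive means mean reaches 80% but some replicate falls short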;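 further: 0% = neutral control wells and 100% = parthenolide positive control wells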
LMP1 NFkB inh = Epstein-Barr LMP1 NF-kappaB reporter inhibition; 350,000 tested, 0.69% active; inhibition, % at 12.5 µM; LMP1-induced NF-kappaB luciferase reporter cells, luminescence; in the data active means inhibition above about 41%; inconclusive means no clear call, values can overlap the other calls;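 further: 0% = neutral control wells and 100% = reference inhibitor control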
Statin myotox sup = suppression of simvastatin myotoxicity. 330,000 tested, 0.78% active. C2C12 myotubes + simvastatin, ATP luminescence, 48 h; scaled: DMSO 0, geranylgeraniol control 100. rescue of ATP level, % at 7.49 µM;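 active means mean ATP rescue above about 67%, or every replicate alone reaching that limit, limit read from the data, passing the limit was not always enough; inconclusive means no clear call, values can overlap the other calls; inactive means mean under the limit and some replicate under it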;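 further: myotubes were challenged with 10 µM simvastatin during compound exposure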
MITF TRPM1 inh = reduces MITF-dependent TRPM1 promoter luciferase signal; inhibition, % at 12.5 µM; 330,000 tested, 0.83% active; SK-MEL-5 TRPM1 promoter luciferase, 24 h;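 active means mean inhibition across replicates of 60% or more, whatever share of single replicates reaches that level; inconclusive means some that reach 60%, reason not given; inactive means mean inhibition across replicates below 60%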
Starred values were filed as active, the others as inactive; ? = inconclusive; . = no result shown. The list is not random: actives were taken first. Their share in the collection is about 4%.

SMILES	Wnt act	esBAF inh	MITF TRPM1 HTS	LMP1 NFkB inh	Statin myotox sup	MITF TRPM1 inh
C[C@@]12C(=O)OC(=O)[C@]1(C)C1CCC2O1	-3.2	-25.2	-79.1	36.0	-2.7	80.4*
CN(C)c1ncnc2[nH]ncc12	-1.1	-4.9	3.7	-3.3	6.0	-4.2
COC(=O)c1c(C(=O)OC)c(-c2ccc(C)cc2)n2c1CS(=O)C2 (stereo not given)	.	-1.8	1.1	-24.0	0.2	-0.6
Cc1cc(Nc2ccccc2Cl)c2ccccc2n1	-0.5	-0.6	.	2.7	-25.0	11.3
Cc1ccc(/C=C2\SC(=S)N(CCCC(=O)NC3CCCC3)C2=O)cc1	-2.2	-72.6	-75.5	55.4*	-1.8	75.7*
CC(C)N(Cc1cc2ccccc2[nH]c1=O)C(=O)c1cccnc1	-1.4	0.6	1.9	3.5	88.4*	-3.6
Cc1cc(C)cc(OCCn2nnc3ccccc32)c1	4.4	26.1	88.4*	-29.4	2.5	-94.5
Cc1ccc(NC(=O)c2cc(F)c(F)cc2Cl)nc1	16.0	44.2*	?	-18.4	?	-87.1
C#CCCc1cscc1/C=[N+](\[O-])c1ccc(C(=O)OCC)cc1	0.6	61.7*	34.0	-21.2	11.5	-32.4
COc1ccc(/C(O)=C2/C(=O)C(=O)N(CCN3CCOCC3)C2c2ccccn2)cc1 (stereo not given)	?	44.2*	2.7	-6.0	-2.4	-1.7
C/C(=N/NC(=O)c1ccc2c(c1)OCO2)c1cccc(NC(=O)C(C)(C)C)c1	16.8	35.0	13.6	-14.6	111.2*	-9.0
CN(Cc1ccccc1)C(=O)c1ccccc1NC(=O)C1=CSCCO1	0.9	-3.9	6.6	-30.3	6.0	-4.4
COc1cccc(C(=O)Oc2c(CN3CCOCC3)cc(Cl)c3cccnc23)c1	.	-24.9	-65.9	6.5	-6.3	67.1*
COc1ccc(S(=O)(=O)NCc2cccnc2)c2ccccc12	-2.9	-1.5	-3.4	-5.9	93.8*	5.9
Cc1nc(Nc2ccc3c(c2)OCO3)c2oc3ccccc3c2n1	2.7	5.5	34.5	-12.3	-45.7	-32.4
CCOC(=O)c1c(C)[nH]c(=S)c(C#N)c1-c1ccc(OC)cc1	-5.1	-5.7	-5.1	5.0	-21.1	6.8
O=C1CC(N2CCOCC2)C(=O)N1Cc1ccc(N2CCCC2=O)cc1 (stereo not given)	.	-4.2	-6.2	2.8	2.6	9.9
C[C@H](CO)N1C[C@H](C)[C@H](CN(C)C(=O)Nc2ccc(C(F)(F)F)cc2)OCCCC[C@H](C)Oc2ccc(NC(=O)c3ccccc3)cc2C1=O	.	-4.5	.	.	112.1*	.
COc1ccc(Cc2noc(CN3CCCC(OCc4ccccn4)C3)n2)cc1OC (stereo not given)	-5.6	.	17.6	1.2	.	-18.0
O=C(O)c1cccc(S(=O)(=O)Nc2ccc(N3CCCCC3)cc2)c1	13.2	-1.6	3.6	-12.2	0.5	-0.3
COC(=O)c1[nH]c2cc(C)ccc2c1NC(=O)CN1CCN(c2ccccc2OC)CC1	.	-9.5	-20.3	8.4	86.2*	22.3
O=[N+]([O-])c1ccc(-c2ccc(/C=N/Nc3nc(NCc4ccccc4)nc(N4CCOCC4)n3)o2)cc1	3.9	.	-75.2	-83.1	.	77.0*
O=C(NCc1nnnn1-c1ccc(Cl)cc1)C1CC(=O)N(c2ccc(F)cc2)C1 (stereo not given)	-0.2	-5.8	.	-2.9	-13.8	.
O=C(N/N=C(\c1ccccc1)c1ccccn1)c1ccccc1Cl	-6.4	-64.6	-56.6	23.8	7.0	59.3
COc1cccc(C(=O)NCC(=O)N2CCC(C)CC2)c1	.	11.8	33.3	5.6	99.1*	-32.1
SMILES	Wnt act	esBAF inh	MITF TRPM1 HTS	LMP1 NFkB inh	Statin myotox sup	MITF TRPM1 inh
Cc1cccc(NC(=O)Nc2cccc(F)c2)n1	.	68.3*	19.6	-48.6	-14.8	-19.7
N#C[C@@H]1[C@@H](c2ccc(C#CC3CC3)cc2)[C@@H](CO)N1S(=O)(=O)Cc1ccccc1	.	4.7	.	.	13.3	.
COC(=O)c1c(-c2ccc(OC)cc2)sc2ccc(-c3ccc4c(c3)OCO4)cc12	1.6	-0.7	15.4	3.2	-6.4	-12.2
O=C(Nc1ccccc1)C(=O)Nc1ccc2c(c1)N(C(=O)C1CC1)CCC2	41.8*	.	92.2*	-29.9	.	-89.8
O=[N+]([O-])c1ccc(S(=O)(=O)CC(CN2CCCCC2)N2CCCCC2)cc1 (stereo not given)	-0.9	.	-78.4	27.4	.	81.4*
CCOC(=O)c1ccc(NC(=S)N2CCCC(C(=O)OCC)C2)cc1 (stereo not given)	-2.2	13.1	-2.1	-5.6	90.0*	3.7
Cc1nc(SCc2ccc(C#N)cc2)n[nH]1	2.3	7.0	.	5.3	2.4	-1.3
COc1ccc(Cc2nnc(SCc3c(C)noc3C)n2C2CCCCC2)cc1OC	9.9	8.1	8.2	1.2	3.4	-7.8
O=C(Nc1ccccc1)c1cccc2c(-c3cccnc3)coc12	-1.2	55.3*	.	.	-1.9	.
COc1cc2[nH]c(=O)n3nc(-c4ccccc4)nc3c2cc1OC	.	.	.	-16.3	.	-16.4
O=c1[nH]c2cc(Cl)ccc2n1-c1ccccc1	.	6.2	-3.8	-31.0	99.6*	4.2
Cc1ccc(CCNC(=O)C2CCC(=O)N(Cc3ccccc3F)C2)o1 (stereo not given)	17.2	54.6*	24.7	-4.8	-2.7	-24.3
O=C1CCCCCN1Cc1nnc(SCc2nc3ccccc3s2)n1-c1ccccn1	56.9*	?	.	-14.5	2.3	-21.8
Clc1ccc(-c2cc(-c3ccccc3)on2)cc1	53.6*	21.4	?	-55.9	7.9	-86.2
O=C(N/N=C/c1ccc([N+](=O)[O-])s1)c1ccccc1	0.9	-70.6	-104.8	16.8	1.9	105.0*
O=C(Cc1ccc(Cl)cc1)Nc1ncc([N+](=O)[O-])s1	7.5	.	20.1	-11.8	.	-20.0
O=C(c1ccccc1)c1ccc2cc(O)ccc2c1	20.1	55.1*	46.7	-0.7	-10.2	-42.6
c1csc(-c2nc3ccccc3[nH]2)c1	.	45.9*	33.2	0.8	15.2	-36.1
CCCCOc1ccc2c(c1)C(=O)c1cc(O)ccc1-2	13.9	.	86.0*	-28.0	.	-79.9
O=C1NC(c2ccc(O)cc2)Nc2ccccc21 (stereo not given)	8.6	18.6	.	-6.8	5.3	-7.6
Cc1nnn(C23CC4CC(CC(CC(=O)Nc5cccc(F)c5)(C4)C2)C3)n1	0.1	-0.6	-3.4	4.4	-9.2	5.8
COc1cc(/C=N/NC(=O)c2ccccc2O)ccc1OCC(=O)Nc1ccccc1	-0.9	18.9	66.4	-19.5	5.1	-72.4
CCOC(=O)CN1C(=O)C(CC)Oc2ccccc21 (stereo not given)	-4.3	-3.3	-9.7	-0.8	16.6	12.1
O=S(=O)(c1ccccc1)n1ccc(-c2cnc(-c3ccccc3)s2)n1	44.8*	.	97.8*	-8.7	.	-89.0
COc1ccc(NC(=O)c2cccs2)c([N+](=O)[O-])c1	.	86.3*	45.8	-15.5	6.9	-45.5
Cc1onc(C(=O)Nc2ccc(OC(F)(F)F)cc2)c1[N+](=O)[O-]	.	-2.1	68.3	1.4	3.8	-62.6
N#C/C(=C\c1ccc([N+](=O)[O-])o1)C(=O)Nc1ccc(F)cc1	7.4	.	-33.5	-6.1	.	33.1

Bioassay records from PubChem.
